Reference: the supplement of paper PMC10646978
± gives the standard deviation.

Key:
Details in all cases: modulator concentration 10 µM
[1] = test system: RAW-Dual (murine macrophage reporter line); assay: NF-kB reporter (SEAP) activity fold change vs agonist alone; higher = enhanced NF-kB activity
How it was run: (§1)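 RAW-Dual murine macrophage reporter cells were plated at 50 000 per well in 384-well plates, pin-transferred compound to 10 μM final, and pre-incubated for 1 hour at 37 °C before a PRR agonist was added and the cells incubated overnight. NF-κB activity was read from supernatant SEAP with QUANTI-Blue at 620 nm absorbance, and IRF activity from Lucia luciferase with QUANTI-Luc by luminescence. Each signal was expressed as fold change by dividing by the mean agonist-only control on the same plate. Two replicate plates were averaged, with errors obtained by propagation.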

[2] = test system: RAW-Dual (murine macrophage reporter line); assay: IRF reporter (Lucia luciferase) activity fold change vs agonist alone; higher = enhanced IRF activity
How it was run: as §1

[3] = test system: RAW-Dual (murine macrophage reporter line); assay: viability score (confluency relative to resting cells, overnight) (fraction); higher = more viable, active = viable (0.7 or more)
How it was run: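 Two confluency masks, generated with IncuCyte software over all imaged wells, were applied to IncuCyte images of RAW-Dual macrophages. The cells, in 384-well plates, had been exposed overnight to 10 μM final compound. The viability score is confluency as a fraction of resting cells, and a compound met the cutoff only with both masks above 70% of resting cells.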

[4] = agonist: CpG ODN 1826 0.5 ug/mL

| Structure (SMILES) | NF-kB reporter [1, 4] | NF-kB reporter ([1]; agonist: LPS 0.1 ug/mL) | NF-kB reporter ([1]; agonist: MPLA […]) | IRF reporter ([2]; agonist: 3'3'-cGAMP 10 ug/mL) | IRF reporter ([2]; agonist: LPS 0.1 ug/mL) | IRF reporter ([2]; agonist: MPLA […]) | viability score [3] |
| --- | --- | --- | --- | --- | --- | --- | --- |
| CCCCN(Cc1ccccc1)C(=O)C1CCN(Cc2c(F)cccc2Cl)CC1 | 0.378 ± 0.034 | 1.09 ± 0.09 | 0.757 ± 0.056 | 1.01 ± 0.029 | 1.69 ± 0.27 | 1.36 ± 0.25 | 0.617 (inactive) |
| Cc1cn(C2C=CC(CO)O2)c(=O)[nH]c1=O (configuration not stated) | 1.02 ± 0.15 | 0.902 ± 0.27 | 0.981 ± 0.06 | 0.886 ± 0.041 | 1.04 ± 0.27 | 1.04 ± 0.2 | 0.984 (active) |
| CC(C)NCC(O)COc1ccccc1C(C)(C)C.Cl (configuration not stated) | 0.857 ± 0.063 | 1.02 ± 0.098 | 1.15 ± 0.03 | 0.796 ± 0.029 | 1.02 ± 0.084 | 0.952 ± 0.17 | 0.922 (active) |
| CC(=O)C1=C(C)OC2(O)c3ccccc3C(=O)C12O (configuration not stated) | 0.903 ± 0.11 | 0.947 ± 0.089 | 1.23 ± 0.13 | 0.831 ± 0.029 | 1.02 ± 0.18 | 0.824 ± 0.12 | 0.945 (active) |
| CCCc1nc2ccccc2n1C(=O)C=CC(=O)O | 0.789 ± 0.061 | 0.833 ± 0.06 | 1.13 ± 0.17 | 0.981 ± 0.046 | 1.46 ± 0.12 | 1.59 ± 0.16 | 1 (active) |
| COC(=O)N[C@H](C(=O)N1CCC[C@H]1c1ncc(-c2ccc(-c3ccc(-c4cnc([C@@H]5CCCN5C(=O)[C@@H](NC(=O)OC)C(C)C)[nH]4)cc3)cc2)[nH]1)C(C)C | 0.724 ± 0.098 | 1.17 ± 0.46 | 1.22 ± 0.074 | 0.757 ± 0.12 | 1.52 ± 0.3 | 4.38 ± 1.3 | 0.987 (active) |
| Cc1cc(C(O)CCNC(=O)COc2cccc3c2OC(C)(C)C3)c(C)o1 (configuration not stated) | 1.04 ± 0.099 | 1.01 ± 0.15 | 1.01 ± 0.055 | 0.883 ± 0.038 | 0.992 ± 0.051 | 0.94 ± 0.13 | 1 (active) |
| COc1ccc(CC(C)N2CCN(c3cccc(C)c3C)CC2)cc1OC (configuration not stated) | 0.765 ± 0.064 | 0.974 ± 0.074 | 1.03 ± 0.08 | 0.787 ± 0.056 | 1.75 ± 0.22 | 1.16 ± 0.11 | 0.6 (inactive) |
| FC(F)(F)c1nnc2ccc(NC3CCN(c4ncnc5c4CCCC5)CC3)nn12 | 1.19 ± 0.096 | 1.52 ± 0.13 | 1.79 ± 0.13 | 1.17 ± 0.086 | 1.46 ± 0.091 | 1.4 ± 0.18 | 0.972 (active) |
| COC(=O)C1=C(C)N(Cc2ccccc2)C(=O)C1 | 1.06 ± 0.17 | 1.1 ± 0.14 | 0.984 ± 0.18 | 0.96 ± 0.039 | 1.32 ± 0.15 | 1.42 ± 0.3 | 0.623 (inactive) |
| COc1ccc(CNCc2ccc3ccccc3c2)c(OC)c1 | 0.163 ± 0.026 | 1.08 ± 0.09 | 1.79 ± 0.56 | 0.644 ± 0.046 | 1.74 ± 0.38 | 2.05 ± 0.59 | 0.688 (inactive) |
